This is one part of a sample in which hits are shown more often than they occur.
Tg IFNy HTS – blocks Toxoplasma gondii growth in the presence of IFN-gamma; actives 3.8% (n = 69,000); AID 1259416; activity change, negative = inhibition, % (no concentration beside the values); Toxoplasma gondii growth in IFN-gamma-treated host cells; hits give low values; in the data active = activity change below about -70%, passing the limit was not always enough;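 also: host cells are HeLa cells infected with Toxoplasma gondii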
Starred values were filed as active, the others as inactive; ! = a repeat was not active.

SMILES	Tg IFNy HTS
Cc1[nH]n(C(N)=S)c(=O)c1N=Nc1cc(-c2ccc(Br)cc2)[nH]n1	178
CNC(=O)[C@H]1CC2CN(C(=O)Cc3ccsc3)CC2N1C(C)=O (some centres undefined)	12
C[C@@H](O)C#Cc1ccc([C@H]2[C@@H](CO)N3CCCCN(C(=O)c4ccc5c(c4)OCO5)C[C@H]23)cc1	-39
Cn1c(=O)c2c3nc4ccccc4cc3c(=O)n(C)c2n(C)c1=O	-13
Cc1oc(-c2ccc(Cl)cc2)nc1CN1CCCC(C(=O)NC2CCCCCC2)C1 (centres undefined)	-99*
COCCN1CCC(c2nc3ccc(NC4CCC4)cn3n2)CC1	-2
Cc1cc2c(cc1-c1nccn1CCc1nc(-c3cccnc3)no1)OCO2	-22
Fc1cnc(N2CCO[C@@H]3[C@H]2CC[C@H]3OCc2ccccn2)nc1	1
CCS(=O)(=O)N1CCC2(CC1)OC(=O)C(C)=C2C(=O)NCCCN1CCCCC1C (centres undefined)	33
CCc1nnc(NC(=O)CN2CCN(c3ccccc3)CC2)s1	-68
Cc1ccc2cccc(NS(=O)(=O)c3cn(C)nc3C)c2n1	65
COC(=O)c1cc(=O)n2c(-c3ccccc3)csc2n1	32
Cc1cccc(-c2noc(CNC(=O)c3ccc(C)c(C)c3)n2)c1	-2
COc1ccc(Cc2ncc3c(n2)CN(C(=O)[C@@H](O)c2ccccc2)C3)cc1	0
O=C(c1ccccc1)c1ccc(O)c(C(c2ccccc2Cl)N2CCCCC2)c1O (centres undefined)	-97*
CCCC(=O)Nc1ccc2c(c1)OC[C@@H](C)NC[C@H](C)[C@@H](OC)CN(C)C2=O	-4
Cc1ccc(C)c(NC(=O)C(=O)NCCc2csc(-c3ccc(F)cc3)n2)c1	-69
CN(C)c1ncc(-c2nccn2-c2cccc3c2CCC3)cn1	-4
O=C(O)C1CC2(CCNCC2)CN1Cc1ccccc1Cn1cccn1 (centres undefined)	2
CCC[C@H](NC(=O)[C@@H]1[C@H]2CCC[C@H]2CN1C(=O)[C@@H](NC(=O)[C@@H](NC(=O)c1cnccn1)C1CCCCC1)C(C)(C)C)C(=O)C(=O)NC1CC1	-74*
CN1C(=O)C2(CCN(Cc3ccccn3)CC2)C1c1ccccc1 (centres undefined)	10
CSc1nnc(C2CCCN2C(=O)C(C)N2C(=O)C(C)Oc3ccccc32)n1C (centres undefined)	-7
Cc1nc(-c2nc(C(=O)NCC3CCCO3)c3ccccn23)cn1Cc1ccccc1 (centres undefined)	4
COc1ccc(CN(C)C[C@@H]2OCCCC[C@H](C)Oc3ccc(NC(=O)C4CCCCC4)cc3C(=O)N([C@@H](C)CO)C[C@@H]2C)cc1	93
O=c1c(Cl)c(Oc2ccccc2)cnn1-c1ccccc1	72
SMILES	Tg IFNy HTS
CO[C@@H]1CN(C)C(=O)c2cc(NS(=O)(=O)CC(F)(F)F)ccc2OC[C@H](C)NC[C@@H]1C	176
CC(C)NC(=O)N1CCC(c2cc3c(ncn3C)c(NCc3ccccc3)n2)CC1	-46
CN(C)CC(=O)N1CCC2(CC1)C(=O)N(CC1CC1)CCN2C	4
COC(=O)c1cc(=O)n2c(c1C(=O)c1cccs1)SCC2	24
Cc1ccc(C(=O)c2cc(O)c(O)c([N+](=O)[O-])c2)cc1	-80*!
CCCCn1c(=O)c2c(nc3n2CCCN3CCc2ccccc2)n(C)c1=O	-97*
CC1CCN(S(=O)(=O)c2ccc3c(c2)CCC(=O)N3CC(=O)NCc2ccc3c(c2)OCO3)CC1	-27
C[C@H](CO)N1C[C@H](C)[C@@H](CN(C)C(=O)c2ccccc2)Oc2ncc(C#Cc3ccccc3)cc2C1=O	-88*
O=C1CCCN1C1CCCN(CCn2cncn2)C1 (centres undefined)	3
CN(Cc1noc2c1CCCC2)C(=O)c1ccccc1C1CCNC1 (centres undefined)	12
O=C(c1cc2cccnc2n(Cc2ccc(F)cc2)c1=O)N(Cc1ccccc1)c1ccccc1	-29
CCn1c(-c2cc(NC(=O)c3cnccn3)n[nH]2)cc2ccccc21	78
Cc1ccc(S(=O)(=O)Nc2ccc3c(c2)C(=O)N([C@H](C)CO)C[C@H](C)[C@@H](CN(C)S(=O)(=O)c2cccs2)OCCCC[C@@H](C)O3)cc1	-47
CNC(=O)c1cccc(S(=O)(=O)N2CCCC(O)(CN(C)C)CC2)c1 (centres undefined)	23
CO[C@H]1C(=O)[C@@]2(C)[C@H]([C@@H](OC(=O)c3ccccc3)[C@@]3(O)C[C@H](OC(=O)[C@H](O)[C@@H](NC(=O)OC(C)(C)C)c4ccccc4)C(C)=C1C3(C)C)[C@]1(OC(C)=O)CO[C@@H]1C[C@H]2OC	-79*
Cc1oc(-c2ccc(NC(=O)c3ccccc3C(F)(F)F)cc2)nc1Cn1cccn1	-46
CC(=O)[C@H]1CC[C@H]2[C@@H]3CCC4=CC(=O)CC[C@]4(C)[C@H]3CC[C@]12C	-88*
C=CCN1CC[C@@]2(CN(C(=O)c3ccc[nH]3)C[C@H]2c2ccccc2)C1=O	-32
Fc1ccc(-c2nc3n(c2-c2ccncc2)CCS3)cc1	-78*
Cc1ccccc1C1(O)CCN(c2ccnc(C(=O)NCc3ccco3)c2)C1 (centres undefined)	-11
Fc1ccc(CC2CNCCOC2)cc1 (centres undefined)	-11
Cc1ccccc1C(=O)NCCc1csc(-c2ccc(Cl)cc2)n1	-32
Cc1cc(Nc2cc(N3CCN(C)CC3)nc(/C=C/c3ccccc3)n2)n[nH]1	-74*
Cc1cc(C)c(C(=O)N2Cc3cnc(-c4ccccc4)nc3C2)cn1	-10
COC(=O)c1c(NCCC(C)C)c2cccc(Cl)c2[nH]c1=O	-85*
SMILES	Tg IFNy HTS
C[C@H]1CN([C@@H](C)CO)C(=O)Cc2cc(NC(=O)Nc3ccc(F)cc3)ccc2O[C@@H]1CN(C)S(C)(=O)=O	-8
COc1ccc(CN2C[C@@H]3CC[C@@](O)(c4ncccc4C)[C@@H]3C2)cc1	-51
O=C(Nc1cccc(F)c1)c1c(O)c2cccnc2n(-c2cccc(F)c2)c1=O	42
Cc1ccc(-c2cc(NC3CCCC3)nc3[nH]ccc23)c(N)n1	-3
O=S(=O)(NCC1CCN(Cc2cccc(O)c2)C1)c1ccccc1 (centres undefined)	-7
CCCCC(=O)Nc1ccc(-c2nc(-c3ccccc3)co2)cc1	5
Nc1ccc(-c2nc3ncccc3o2)c(Cl)c1	328
CCn1c(CN2CC[C@@H](c3sccc3C)[C@H](O)C2)nc2ccccc21	11
CSc1nncc(-c2ccc(Cl)cc2)n1	-41
O=C(Cn1c(=O)cc(C(=O)N2CCc3ccccc3C2)c2ccccc21)Nc1ccc(F)c(Cl)c1	-72*
COc1cccc(NC(=O)N2C[C@@H](O)COC[C@H]3O[C@@H](CC(=O)N(C)C)CC[C@@H]32)c1	8
Cc1noc(C)c1NC(=O)Nc1ccc2c(c1)C(=O)N([C@@H](C)CO)C[C@H](C)[C@@H](CN(C)Cc1ccc3c(c1)OCO3)OCCCC[C@@H](C)O2	98
Cc1noc(C)c1NC(=O)Nc1ccc2c(c1)C(=O)N([C@H](C)CO)C[C@H](C)[C@H](CN(C)S(=O)(=O)c1cccs1)OCCCC[C@@H](C)O2	43
O=C(c1cc2cccnc2n(Cc2ccc(Cl)cc2)c1=O)N1CCN(c2ccccc2)CC1	-4
CO[C@H]1CN(C)C(=O)c2cc(NC(=O)Nc3c(C)noc3C)ccc2OC[C@H](C)NC[C@H]1C	-1
CCOc1cc(C(=O)N2CCc3c([nH]c4ccccc34)C2c2ccccc2)cc(OCC)c1OCC (centres undefined)	-115*
Cc1cc(F)ccc1S(=O)(=O)NCCc1sc(-c2ccc(Cl)cc2)nc1C	362
CCOc1ccccc1NC(=O)CC(=O)N1CCCC1c1nc(C)no1 (centres undefined)	8
Fc1ccccc1CNc1nc(-c2nnc(-c3cccc(Cl)c3)o2)nc2ccccc12	-80*
Cc1nn(CC(=O)NCC2CCCO2)c(=O)c2nc(-c3ccccc3)sc12 (centres undefined)	44
CN(Cc1ccccn1)C(=O)C1=NOC2(CCN(S(=O)(=O)c3cccc(F)c3)C2)C1 (centres undefined)	-81*

Screening results from PubChem.
